Screens from PubChem BioAssay.
FEN1 inhibitor – human FEN1 inhibition | 0.35% of 390,000 active | Recombinant FEN1 flap cleavage, fluorescence, 15 min | P39748 | Potency, µM (doses to about 114 µM), most hits filed as inhibitors; note: nearly all actives have a fitted effect of over 65% in size
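Compounds are tested as a concentration series against 10 nM FEN1; after a 15 min room-temperature preincubation, 50 nM substrate starts cleavage, with plate reads at 0 and 15 min. Normalized responses are fitted by a Hill equation.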
POLI inh – blocks human DNA polymerase iota activity. Q9UNA4. Pol iota fluorescent replication assay, 10 min. Potency, µM (doses to about 115 µM), usual class: inhibitors. 1% of 390,000 active. AID 588590
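Pol iota at 10 nM preincubated 15 min with compounds at room temperature; reaction started with fluorescent substrate, 50 nM final. Fluorescence read kinetically at 0 and 10 min; buffer-only wells as negative control.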
Pol kappa inh-1 – blocks human DNA polymerase kappa activity. Potency, µM (doses to about 107 µM), most hits filed as inhibitors. Q9UBT6. 0.53% of 400,000 active. purified Pol kappa, fluorescent DNA synthesis assay, 10 min
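Enzyme at 10 nM met test compounds for 15 min at room temperature. Substrate addition (50 nM final) began the reaction, which was monitored by fluorescence at 0 and 10 min.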
WRN helicase inh – inhibitors of human WRN helicase | Q14191 | WRN helicase unwinding, fluorescent forked duplex, kinetic | Potency, µM (titrated, usually from 114 µM), most hits filed as inhibitors | 0.46% of 360,000 active | AID 651768; note: nearly all actives have a fitted effect of over 55% in size
Target sequence (Q14191 whole entry, looked up): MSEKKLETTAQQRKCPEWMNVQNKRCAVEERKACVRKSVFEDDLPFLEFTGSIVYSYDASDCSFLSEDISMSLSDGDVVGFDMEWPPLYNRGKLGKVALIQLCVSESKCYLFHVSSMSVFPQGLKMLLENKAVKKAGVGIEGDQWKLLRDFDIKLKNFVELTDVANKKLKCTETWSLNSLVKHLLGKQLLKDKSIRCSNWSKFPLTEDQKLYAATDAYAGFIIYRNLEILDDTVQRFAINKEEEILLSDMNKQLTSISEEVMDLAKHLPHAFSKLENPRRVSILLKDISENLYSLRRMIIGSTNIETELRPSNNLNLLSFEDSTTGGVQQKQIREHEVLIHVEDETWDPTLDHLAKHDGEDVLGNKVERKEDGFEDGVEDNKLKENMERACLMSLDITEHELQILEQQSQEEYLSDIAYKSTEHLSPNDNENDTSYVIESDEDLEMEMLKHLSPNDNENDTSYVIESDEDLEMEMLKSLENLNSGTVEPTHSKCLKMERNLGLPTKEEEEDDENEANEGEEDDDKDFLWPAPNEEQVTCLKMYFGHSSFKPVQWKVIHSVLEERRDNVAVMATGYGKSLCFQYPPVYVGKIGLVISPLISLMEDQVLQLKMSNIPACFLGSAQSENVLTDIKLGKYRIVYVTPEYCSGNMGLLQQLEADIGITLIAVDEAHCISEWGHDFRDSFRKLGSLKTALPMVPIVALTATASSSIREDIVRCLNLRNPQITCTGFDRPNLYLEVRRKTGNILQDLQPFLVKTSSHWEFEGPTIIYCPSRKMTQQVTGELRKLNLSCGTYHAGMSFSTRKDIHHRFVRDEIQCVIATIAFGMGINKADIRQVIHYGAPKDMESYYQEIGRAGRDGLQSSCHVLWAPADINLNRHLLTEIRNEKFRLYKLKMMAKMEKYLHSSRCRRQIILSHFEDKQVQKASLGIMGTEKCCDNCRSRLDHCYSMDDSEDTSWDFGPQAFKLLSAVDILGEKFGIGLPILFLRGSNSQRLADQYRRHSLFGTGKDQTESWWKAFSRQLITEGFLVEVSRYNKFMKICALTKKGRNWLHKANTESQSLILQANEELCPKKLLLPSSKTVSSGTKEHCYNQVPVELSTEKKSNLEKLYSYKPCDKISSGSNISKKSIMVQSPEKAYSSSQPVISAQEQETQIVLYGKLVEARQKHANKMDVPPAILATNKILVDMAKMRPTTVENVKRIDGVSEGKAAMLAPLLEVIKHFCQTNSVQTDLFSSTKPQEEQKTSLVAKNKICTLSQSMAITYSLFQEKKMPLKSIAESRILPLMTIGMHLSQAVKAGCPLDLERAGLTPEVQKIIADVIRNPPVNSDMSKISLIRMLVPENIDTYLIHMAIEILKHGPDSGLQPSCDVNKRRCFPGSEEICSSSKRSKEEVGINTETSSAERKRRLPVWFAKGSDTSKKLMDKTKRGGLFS
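WRN at 20 nM final was preincubated with compound for 15 min at room temperature; reaction started with 100 nM forked duplex oligonucleotide carrying fluorophore and quencher plus 2 mM ATP (final). Unwinding followed kinetically by red fluorescence (ex 525/em 598 nm).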
Pol eta inh-1 – inhibitors of human DNA polymerase eta; Q9Y253; recombinant Pol eta, fluorescent DNA replication assay; Potency, µM (series often up to 114 µM), usual class: inhibitors; 1.2% of 390,000 active; AID 588591
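Pol eta at 10 nM preincubated with compounds 15 min at room temperature; reaction started with fluorescent substrate (50 nM final) and read kinetically at 0 and 10 min.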
POLB inh – DNA polymerase beta (human) inhibition | Pol beta primer extension/strand displacement, fluorescence kinetic | Potency, µM (top dose mostly 114 µM), usual class: inhibitors | 1.3% of 340,000 active
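Values derive from four-parameter Hill fits of normalized kinetic data: reads at 0 and 10 min following addition of 50 nM substrate to 10 nM Pol beta preincubated 15 min with compound.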
PGK validate – validation of Trypanosoma brucei phosphoglycerate kinase inhibitors; shares compounds with Pol kappa inh-1; TbPGK coupled GAPDH assay, Kinase-Glo luminescence; Potency, µM (series often up to 57.5 µM), hits mostly inhibitors; 79% of 500 active; AID 686980; note: nearly all actives have a fitted effect of over 65% in size
Pol iota confirm – Confirm cherry-picked inhibitors of human polymerase iota | shares compounds with Pol kappa inh-1 | Pol iota primer extension, TAMRA/BHQ fluorescence | AID 720496 | Potency, µM, most hits filed as inhibitors | 77% of 1,500 active
Pol kappa inh-2 – confirmation of human DNA polymerase kappa inhibitors. Potency, µM, hits mostly inhibitors. shares compounds with Pol eta inh-1. purified Pol-kappa, fluorescent strand-displacement substrate. AID 720501. 76% of 920 active
Pol eta inh-2 – Pol eta (human) inhibition, cherry-pick confirmation; 64% of 2,600 active; shares compounds with Pol eta inh-1; Pol eta primer extension, TAMRA/BHQ fluorescence, 10 min; AID 720502; Potency, µM, actives largely listed as inhibitors
Numbers stand for hits; i = inactive; ? = inconclusive; nt = not tested or not shown; ! = a repeat was not active; [ ] = remark or other dose. Sampled rows, rich in hits. Any-hit rate of the full collection: about 2.4%. Calls come from the whole dose curve; as a rule, active = well fitted curve in the direction sought with a large enough effect; inconclusive = small, poorly fitted or top-dose-only effect, or another doubt; inactive = no such curve, though single readings can be large; an effect the other way counts as inactive or inconclusive.

SMILES	FEN1 inhibitor	POLI inh	Pol kappa inh-1	WRN helicase inh	Pol eta inh-1	POLB inh	Pol iota confirm	Pol eta inh-2	others
O=C(Cc1ccc(Cl)cc1)NO	i	i	i	nt	nt	nt	nt	nt
CCCCCCc1c(C)c2ccc(OCC(=O)N[C@@H](Cc3ccccc3)C(=O)O)cc2oc1=O	i	i	i	i	35.5µM	i	84.4	?
CCCCn1c(NC(=O)CC)c(C#N)c2nc3ccccc3nc21	i	i	i	i	i	i	nt	nt
COc1ccc2nc(-n3c(O)c(C4=c5ccccc5=NC4=O)[nH]c3=S)sc2c1	32µM	?	?	25µM	8.9µM	8.9µM	27	27	Pol kappa inh-2=17
C=C1C=C(C(F)F)n2ncc(C(=O)NCc3ccc(F)cc3)c2N1	i	i	i	nt	nt	nt	nt	nt
CCC(NC(=O)Nc1cc(Cl)ccc1OC)c1c(-n2cccc2)sc2c1CCN(C)C2 (stereo unspecified)	i	i	i	nt	i	i	nt	nt
O=C(O)/C(=C\c1ccc(Cl)c([N+](=O)[O-])c1)c1ccc(S(=O)(=O)N2CCCC2)s1	i	39.8µM	?	i[11.6 µM]	22.4µM	nt	?	?	Pol kappa inh-2=?
Cc1ccc(C)c(S(=O)(=O)Nc2ccc3oc(C)c(C(=O)O)c3c2)c1	?	14µM	79µM	56µM	10µM	8.9µM	34	27
CC1CCC(C(=O)NNC(=O)c2cc(-c3ccco3)[nH]n2)CC1 (stereo unspecified)	i	i	i	i	i	i	nt	nt
Cc1ccc(C(=O)O)cc1-c1ccc(C=C2C(=O)c3ccccc3C2=O)o1	?	?	79.4µM	i[11.6 µM]	7.94µM	31.6µM	42.3	26.9
COc1ccc(/C=N\NC(=O)c2ccc(-c3ccccc3)cc2)c(OC)c1OC	i	i	i	i	i	i	nt	nt
O=C1NN(c2ccccc2)C(=O)/C1=C/c1ccc(Sc2cccc3ccccc23)o1	?	11µM	?	?	28µM	20µM	75	30
Cc1cc(C)cc(NC(=O)c2oc3ccc4c(c3c2C)C(=O)CC(C)(C)O4)c1	i	i	i	nt	i	i	nt	nt
CC1CC=CC2C1C(=O)N(Cc1ccccc1)C2c1ccoc1 (stereo unspecified)	i	?	i	nt	nt	nt	nt	nt
COc1ccc(/C=N/NC(=O)Cc2ccc(Cl)cc2)cc1OC	i	i	i	i	i	i	nt	nt
COc1ccc(N2C(=O)CSC23C(=O)N(CC(=O)NC2CCCCC2)c2ccccc23)cc1 (stereo unspecified)	i	i	i	nt	i	i	nt	nt
CC1=C/C(=C\c2ccc(Br)o2)C(=O)O1	?	10µM	25µM	20µM	2.2µM	6.3µM	17	11	PGK validate=3.7µM;Pol kappa inh-2=17
CCOC(=O)C1=C(C)N=c2s/c(=C/c3ccc(OCC(=O)O)cc3)c(=O)n2C1c1ccc(OC)cc1OC (stereo unspecified)	?	?	?	i	28.2µM	i	33.6	67.5	Pol kappa inh-2=29.9
O=C1CCn2c1c(O)c1ccccc1c2=O	i	?	i	i	i	nt	nt	nt
O=C(/C=C/c1ccco1)N1CCN(S(=O)(=O)c2ccccc2)CC1	i	50µM	?	i	18µM	nt	nt	?	PGK validate=9.2µM;Pol kappa inh-2=?
CCOC(=O)N(O)c1ccc(C=Cc2ccccc2)cc1	i	25.1µM	79.4µM	?	12.6µM	nt	75.2	?	PGK validate=9.19µM;Pol kappa inh-2=16.8
O=C(O)c1cccc(-n2cccc2/C=C2/SC(=O)N(CC(=O)N3CCCC3)C2=O)c1	i	7.94µM	?	56.2µM	5.01µM	10µM	29.9	23.9	Pol kappa inh-2=9.47
COc1ccccc1NC(=O)COC(=O)c1ccc(S(=O)(=O)NCc2ccco2)cc1	i	?	?	i	?	?	nt	nt
O=S(=O)(Nc1cc(Br)cc2cccnc12)c1ccccc1	i	i	i	nt	nt	nt	nt	nt
CC(C)CC(NC(=O)c1ccccc1)C(=O)N/N=C/c1ccco1 (stereo unspecified)	i	?	?	i	14.1µM	89.1µM	nt	?	PGK validate=?
SMILES	FEN1 inhibitor	POLI inh	Pol kappa inh-1	WRN helicase inh	Pol eta inh-1	POLB inh	Pol iota confirm	Pol eta inh-2	others
Cc1ccc(C)c(S(=O)(=O)NCC(c2ccco2)S(=O)(=O)c2ccc(F)cc2)c1 (stereo unspecified)	i	i	i	nt	i	i	nt	nt
Cc1ccc(C(=O)O)cc1-c1ccc(/C=C2/NC(=O)N(c3ccccc3)C2=O)o1	?	14.1µM	22.4µM	39.8µM	2.82µM	5.62µM	18.9	30.1	Pol kappa inh-2=18.9
Cc1ccccc1NC(=O)CN1C(=O)S/C(=C\c2ccc(-c3cc(C(=O)O)ccc3C)o2)C1=O	?	8.91µM	?	?	?	31.6µM	26.7	26.9	Pol kappa inh-2=8.44
Cc1cnc(CNc2nc(-c3ccc(C(=O)N(C)C)cc3)nc3ccccc23)cn1	nt	nt	i	nt	nt	nt	nt	nt
CCc1nn2c(=O)cc(COc3ccc(/C=C4\C(=N)N5N=C(CC(C)C)SC5=NC4=O)cc3)nc2s1	i	?	i	i[11.6 µM]	?	?	75.2	75.7
N#C/C(=C\c1ccc(-c2ccc(C(=O)O)cc2)o1)C(=O)Nc1ccc(F)cc1	45µM	10µM	56µM	56µM	5.6µM	?	27	27
Cc1cccc(NC(=O)CNC(=O)c2cccc(-n3cccc3)c2)c1C	?	7.9µM	32µM	?	3.2µM	nt	9.5	9.5
Cc1ccc(-n2nc3c(=O)n(CC(=O)NCc4cccs4)nc(C)c3c2C)cc1	i	i	i	i	i	i	nt	nt
Cc1[nH]n(-c2ccccc2)c(=O)c1C(=O)c1ccccc1	i	?	i	i	?	i	nt	nt
O=C(C[n+]1cccc2cccc(O)c21)c1ccc(Cl)cc1	i	i	i	nt	nt	nt	nt	nt
Cc1c(C)c2ccc(OCC(=O)N[C@@H](Cc3ccccc3)C(=O)O)cc2oc1=O	i	i	i	i	?	i	nt	nt
CCCCC/C=C\C/C=C\C/C=C\CCCCC(=O)O	i	40µM	50µM!	?	20µM	nt	67	30	Pol kappa inh-2=21
CCOc1nc(Nc2ccc(OC)cc2)nc(OCC)n1	i	?	?	i	20µM	i	67	?
O=C(O)CCCCCN1C(=O)/C(=C\c2cn(-c3ccccc3)nc2-c2cccs2)SC1=S	i	?	?	i[11.6 µM]	45µM	i	34	?
